Counter-ions that a name gives are not always drawn. Inconclusive results are not listed. Where a call stands in place of a potency, no number is given. The source made the active and inactive calls. Unless noted, calls follow the shape of the dose curve; as a rule, active = well fitted curve in the direction sought with a large enough effect; inconclusive = small, poorly fitted or top-dose-only effect, or another doubt; inactive = no such curve, though single readings can be large; an effect the other way counts as inactive or inconclusive. Peptide text beside a SMILES is read from it. * marks the point of attachment. Tfa = O=C(C(F)(F)F)*
Assays:
[1] = biological target: Cytochrome P450 3A4 (Homo sapiens) (UniProt P08684); assay: qHTS Assay for Inhibitors and Substrates of Cytochrome P450 3A4 (AID 884); also: nearly all actives have a fitted effect of over 50% in size; also: potency is read from the fitted curve at half-maximal effect
In short: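 Luminescent readout of luciferin produced by CYP3A4 (20 nM) dealkylation of Luciferin-PPXE, 25 uM (its KM). NADPH-driven reaction ran 60 min at RT after 10 min compound preincubation; data scaled to 57 uM ketoconazole as 100% inhibition.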

[2] = Confirmation and Secondary Assay for Modulators of Hemoglobin Beta Chain Splicing at IVS2 654 locus (AID 910);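 also: HeLa cells stably carrying EGFP split by mutant beta-globin IVS2-654 intron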
In short: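 HeLa cells stably expressing EGFP interrupted by β-globin IVS2-654 intron, seeded overnight in Opti-MEM/2% FCS, then treated 2 days at 37 °C. Restored splicing read as total peak GFP intensity per well by laser scanning cytometry (488 nm excitation, 500–520 nm emission); 500 nM antisense PNA as control.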

[3] = Confirmation and Secondary Assay for Modulators of Hemoglobin Beta Chain Splicing at IVS2 705 locus (AID 930);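 also: HeLa cells stably expressing the EGFP-705 splicing reporter; GFP fluorescence per well restored by corrected splicing of the IVS2-705 intron in EGFP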
In short: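 Per-well GFP, captured at 1 x 8 µm resolution with 488 nm excitation, served as the read-out for HeLa EGFP-705 cells incubated 2 days with test compound versus DMSO.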

[4] = qHTS Assay for Lipid Storage Modulators (AID 1519; calls by dose curve); conditions: Drosophila S3 cells, BODIPY lipid droplet/cell ratio, laser cytometry, cells loaded with oleic acid; for activity change, negative = inhibition: at 57.5 µM (top of the series)
In short: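 Cells seeded at 5,000 per well were treated with compounds over a concentration series and loaded with oleic acid (400 uM, as added). Lipid droplet fluorescence (488 nm excitation, 500-530 nm channel) was read by laser-scanning cytometry and normalized to 20 uM Triacsin C.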

[5] = biological target: Ubiquitin carboxyl-terminal hydrolase 1 (Homo sapiens) (UniProt O94782); assay: Inhibitors of USP1/UAF1: Pilot qHTS (AID 504865);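 also: rhodamine fluorescence freed from ubiquitin-rhodamine substrate followed over time; top concentration of the series differs between compounds; nearly all actives have a fitted effect of over 35% in size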
In short: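 USP1/UAF1 complex (1nM) preincubated with compound 15 min at room temperature, then Ub-Rho substrate (150nM final) added. Fluorescence read kinetically at 480/540 nm, 6 reads every 60 seconds. Buffer: 50mM HEPES pH 7.8, 0.5mM EDTA, 0.1 mg/ml BSA, 1mM TCEP, 0.01% Tween-20.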

[6] = measured here: cell count channel max response
[7] = measured here: lipid channel max response

Cytochrome P450 3A4 (Homo sapiens), sequence (P08684 whole entry, looked up): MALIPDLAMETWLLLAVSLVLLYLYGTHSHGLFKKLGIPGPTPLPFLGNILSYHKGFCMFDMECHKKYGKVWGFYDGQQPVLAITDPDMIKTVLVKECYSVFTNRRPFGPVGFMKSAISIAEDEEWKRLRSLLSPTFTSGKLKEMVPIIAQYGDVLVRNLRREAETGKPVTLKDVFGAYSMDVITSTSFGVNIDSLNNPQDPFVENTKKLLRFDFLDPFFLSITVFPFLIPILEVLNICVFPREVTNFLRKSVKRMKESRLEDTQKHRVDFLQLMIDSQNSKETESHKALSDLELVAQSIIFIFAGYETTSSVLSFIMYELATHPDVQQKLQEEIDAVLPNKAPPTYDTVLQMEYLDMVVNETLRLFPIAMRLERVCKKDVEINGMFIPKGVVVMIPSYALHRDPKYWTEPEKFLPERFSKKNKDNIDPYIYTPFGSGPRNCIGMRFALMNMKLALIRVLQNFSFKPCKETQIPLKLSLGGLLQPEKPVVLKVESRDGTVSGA
Ubiquitin carboxyl-terminal hydrolase 1 (Homo sapiens), sequence (O94782 whole entry, looked up): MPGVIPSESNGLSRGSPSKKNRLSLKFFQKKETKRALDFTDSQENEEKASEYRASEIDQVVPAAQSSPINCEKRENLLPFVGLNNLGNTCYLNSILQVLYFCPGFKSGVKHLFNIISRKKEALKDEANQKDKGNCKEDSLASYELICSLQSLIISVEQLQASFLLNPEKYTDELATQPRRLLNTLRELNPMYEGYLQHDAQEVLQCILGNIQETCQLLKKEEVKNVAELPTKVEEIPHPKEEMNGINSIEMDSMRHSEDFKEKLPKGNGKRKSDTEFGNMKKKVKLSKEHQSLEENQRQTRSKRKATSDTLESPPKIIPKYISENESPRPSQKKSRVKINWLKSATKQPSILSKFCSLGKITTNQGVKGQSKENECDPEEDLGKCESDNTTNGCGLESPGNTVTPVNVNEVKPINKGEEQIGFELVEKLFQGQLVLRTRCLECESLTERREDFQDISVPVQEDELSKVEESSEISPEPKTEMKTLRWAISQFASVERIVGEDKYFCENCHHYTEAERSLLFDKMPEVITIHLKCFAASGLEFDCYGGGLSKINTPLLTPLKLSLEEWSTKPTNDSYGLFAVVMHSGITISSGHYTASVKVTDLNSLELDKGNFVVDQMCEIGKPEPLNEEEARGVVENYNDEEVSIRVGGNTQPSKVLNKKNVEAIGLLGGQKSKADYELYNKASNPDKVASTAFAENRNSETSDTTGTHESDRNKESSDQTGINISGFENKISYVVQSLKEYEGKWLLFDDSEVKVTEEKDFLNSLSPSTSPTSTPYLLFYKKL

| SMILES | Potency [1] | Potency [2] | Potency [3] | activity change, negative = inhibition [4] | max response [4, 6] [%] | max response [4, 7] [%] | Potency [5] |
| --- | --- | --- | --- | --- | --- | --- | --- |
| CC1C(=O)CCC2[C@]1(C)CCC1[C@]2(C)CC[C@@]2(C)C3CC(C)(C)CC[C@]3(C)CC[C@@]12C (stereo partly drawn) | inactive | inactive | inactive | 2.51% (inactive) | 9.14 | 14.3 | inactive |
| CC(=O)Oc1cc(-c2coc3cc(OC(C)=O)c(OC(C)=O)c(OC(C)=O)c3c2=O)cc(OC(C)=O)c1OC(C)=O | inactive | inactive | inactive | 13.7% (inactive) | 12.1 | 28.6 | inactive |
| CC(=O)N1CCCC1C(=O)O (stereo not drawn) | inactive | inactive | inactive | 7.19% (inactive) | 1.45 | 9.22 | inactive |
| CCC(C(=O)O)c1ccccc1 (stereo not drawn) | inactive | inactive | inactive | 0.321% (inactive) | 8.63 | 10.3 | inactive |
| CC(C)CC(N)C(=O)NC(C)C(=O)O (stereo not drawn) | inactive | inactive | inactive | 3.3% (inactive) | 18.5 | 21.6 | inactive |
| OCc1ccccc1O[C@H]1OC(CO)C(O)C(O)C1O (stereo partly drawn) | inactive | inactive | inactive | 3.66% (inactive) | 2.55 | 8.97 | inactive |
| NC(CCC(=O)NC(CCSC(CC(=O)O)C(=O)O)C(=O)NCC(=O)O)C(=O)O (stereo not drawn) | inactive | inactive | inactive | 6.92% (inactive) | 13.3 | 21.2 | inactive |
| COc1cccc2c1CCC1=CC(=O)CC[C@@]12C | inactive | inactive | inactive | 11.4% (inactive) | 2.03 | 15.6 | inactive |
| NC1=NCCN1CC(=O)O | inactive | inactive | inactive | 4.53% (inactive) | 1.34 | 10.9 | inactive |
| O=C(Oc1cc(OC(=O)c2ccccc2)c2c(c1)OC(c1ccc(OC(=O)c3ccccc3)c(OC(=O)c3ccccc3)c1)[C@@H](OC(=O)c1ccccc1)C2)c1ccccc1 (stereo partly drawn) | inactive | inactive | inactive | -8.04% (inactive) | 23.3 | 15.7 | inactive |
| Nc1ncnc2[nH]c(=O)[nH]c12 | inactive | inactive | inactive | 4.6% (inactive) | 1.75 | 6.43 | inactive |
| CCCCCCCCCCCCC(C(=O)O)C(C)C(=O)O (stereo not drawn) | inactive | inactive | inactive | 4.67% (inactive) | 6.54 | 14 | inactive |
| C=C(C)C1CC=C(CO)CC1 (stereo not drawn) | inactive | inactive | inactive | 0.669% (inactive) | -1.53 | 1.38 | inactive |
| CC(=O)Oc1ccc2c(c1)CCC1C2CC[C@@]2(C)C1CC(OC(C)=O)C2OC(C)=O (stereo partly drawn) | inactive | inactive | inactive | 5.31% (inactive) | 10.1 | 17.4 | inactive |
| Nc1nc2c([nH]c(=O)n2C2OC(CO)C(O)C2O)c(=O)[nH]1 (stereo not drawn) | inactive | inactive | inactive | 1.54% (inactive) | 9.74 | 13.6 | inactive |
| Cn1nnnc1SCC1=C(C(=O)O)N2C(=O)C(NC(=O)C(OC=O)c3ccccc3)C2SC1 (stereo not drawn) | inactive | inactive | inactive | 4.18% (inactive) | 15 | 24.5 | inactive |
| C[C@@H]1/C(=N/O)CC2C[C@@H]1C2(C)C | inactive | inactive | inactive | 2.67% (inactive) | 9.02 | 13.7 | inactive |
| CCC(/C=C/C(C)C1CCC2C3CC=C4CC(O)CC[C@@]4(C)C3CC[C@@]12C)C(C)C (stereo partly drawn) | inactive | inactive | inactive | -0.637% (inactive) | 13.1 | 13.6 | inactive |
| CC(=O)NC1C(O)C[C@@](O)(C(=O)O)OC1[C@@H](O)C(O)CO (stereo partly drawn) | inactive | inactive | inactive | 3.62% (inactive) | 13.3 | 18.3 | inactive |
| CCC(C(N)=O)c1ccccc1 (stereo not drawn) | inactive | inactive | inactive | 9.01% (inactive) | 9.46 | 21.9 | inactive |
| Nc1ncnc2c1nc(Br)n2C1CC(O)C(CO)O1 (stereo not drawn) | inactive | inactive | inactive | 2.34% (inactive) | 9.06 | 11.8 | inactive |
| CC1CCC(C(C)(C)O)CC2=C1CCC2C (stereo not drawn) | inactive | inactive | inactive | 7.53% (inactive) | 9.89 | 15.9 | inactive |
| C=C(C)C1(O)OC(=O)C=C1OC (stereo not drawn) | inactive | inactive | inactive | -0.62% (inactive) | -1.24 | -2.01 | inactive |
| CC(CCC(=O)O)C1CCC2C3CC[C@@H]4CCCC[C@@]4(C)C3CC[C@@]12C (stereo partly drawn) | inactive | inactive | inactive | 2.19% (inactive) | 13.8 | 19 | inactive |
| CC(C)C(NC(=O)C(Cc1ccc(O)cc1)NC(=O)C(NC(=O)C(F)(F)F)C(C)C)C(=O)O (stereo not drawn) (Tfa-Val-Tyr-Val-OH; configuration not given here) | inactive | inactive | inactive | 4.31% (inactive) | 0.432 | 4.35 | inactive |

| SMILES | Potency [1] | Potency [2] | Potency [3] | activity change, negative = inhibition [4] | max response [4, 6] [%] | max response [4, 7] [%] | Potency [5] |
| --- | --- | --- | --- | --- | --- | --- | --- |
| OCC(O)C(O)[C@H](O[C@H]1OC(CO)C(O)C(O)C1O)[C@H](O)CO (stereo partly drawn) | inactive | inactive | inactive | 3.91% (inactive) | 11.8 | 16 | inactive |
| CC(=O)OCC1OC(n2cnc3c(Cl)nc(Cl)nc32)C(OC(C)=O)C1OC(C)=O (stereo not drawn) | inactive | inactive | inactive | -4.18% (inactive) | 15.8 | 12.7 | inactive |
| CCOC(=O)C(=O)C1(C(=O)OCC)Oc2cc(OC)cc(OC)c2C(=O)C1c1ccccc1 (stereo not drawn) | inactive | inactive | inactive | 5.57% (inactive) | 9.96 | 15 | inactive |
| CCC(CCC(C)C1CCC2C3CCC4CC(O)CC[C@@]4(C)C3CC[C@@]12C)C(C)C (stereo partly drawn) | inactive | inactive | inactive | 7.69% (inactive) | 1.31 | 10.4 | inactive |
| COC1C(O)C(O)C(O)C(O)C1O (stereo not drawn) | inactive | inactive | inactive | 5.15% (inactive) | 13.2 | 22.7 | inactive |
| COc1cc(OC)c2c(c1Cl)OC1(C2=O)C(O)=CC(=O)CC1C (stereo not drawn) | inactive | inactive | inactive | 0.55% (inactive) | -1.12 | 2.38 | inactive |
| COC1C[C@@H](O[C@@H]2C(C)C(=O)OC(C)C(C)C(O)C(C)C(=O)[C@@]3(CO3)CC(C)C(OC3OC(C)CC(N(C)C)C3O)C2C)OC(C)[C@@H]1O (stereo partly drawn) | 6.31 µM (active) | inactive | inactive | 4.89% (inactive) | 4.4 | 11 | inactive |
| COc1cc2c(cc1O)C(Cc1ccc(O)cc1)N(C)CC2 (stereo not drawn) | inactive | inactive | inactive | 2.46% (inactive) | 13.5 | 17.7 | inactive |
| CC(=O)NC(CC(=O)O)C(=O)O (stereo not drawn) | inactive | inactive | inactive | 2.97% (inactive) | 13.4 | 18 | inactive |
| C=C[C@](C)(O)CCC1C(=C)CCC2[C@@](C)(CO)CCC[C@@]12C (stereo partly drawn) | 2.51 µM (active) | inactive | inactive | 2.53% (inactive) | -1.43 | 3.55 | inactive |
| COc1ccc2c(c1)O[C@@H]1c3ccc(OC)cc3OCC21 (stereo partly drawn) | inactive | inactive | inactive | 3.42% (inactive) | 4.03 | 9.6 | inactive |
| COC1C(O)C(CO)OC1n1c(Br)nc2c(=O)[nH]c(N)nc21 (stereo not drawn) | inactive | inactive | inactive | 1.73% (inactive) | 0.309 | 3.63 | inactive |
| C/C1=C/CC(C)(C)/C=C/C/C(C)=C/CC1 | inactive | inactive | inactive | 0.556% (inactive) | 16.1 | 16.9 | inactive |
| CC(=O)OCC(=O)C1CCC2C3CCC4=CC(=O)CC[C@@]4(C)C3CC[C@]12C (stereo partly drawn) | inactive | inactive | inactive | 5.85% (inactive) | 5.1 | 13.2 | inactive |
| CC1(C)SC2C(NC(=O)C(NC(=O)N3CCNC3=O)c3ccccc3)C(=O)N2C1C(=O)O (stereo not drawn) | inactive | inactive | inactive | 8.06% (inactive) | 17.4 | 28.9 | inactive |
| CC12CCC3C(CC3(C)C)C(C)(CCC1=O)O2 (stereo not drawn) | inactive | inactive | inactive | 8.76% (inactive) | 19 | 26.9 | inactive |
| OCC1OC(n2cnc3c(NCc4ccco4)ncnc32)C(O)C1O (stereo not drawn) | inactive | inactive | inactive | -0.247% (inactive) | -4.44 | -3.92 | inactive |
| Nc1nc(Cl)c2ncn(C3OC(CO)C(O)C3O)c2n1 (stereo not drawn) | inactive | inactive | inactive | 1.75% (inactive) | -10 | -7.18 | inactive |
| CC1(O)CC2C(CC1O)C2(C)C (stereo not drawn) | inactive | inactive | inactive | 2.85% (inactive) | -5.99 | -2.1 | inactive |
| CCCC(NC(C)C(=O)N1C(C(=O)O)CC2CCCCC21)C(=O)OCC (stereo not drawn) | inactive | inactive | inactive | 9% (inactive) | 4.3 | 11.7 | inactive |
| CC(=O)OC/C=C(\C)CC/C=C(\C)CC/C=C(\C)CC/C=C(\C)CC/C=C(\C)CC/C=C(\C)CC/C=C(\C)CC/C=C(\C)CCC=C(C)C | inactive | inactive | inactive | 1.76% (inactive) | 7.11 | 8.78 | inactive |
| CC(C(=O)O)C1CCC2C3CC=C4CC(O)CC[C@@]4(C)C3CC[C@]12C (stereo partly drawn) | inactive | inactive | inactive | 4.4% (inactive) | 6.91 | 12.2 | inactive |
| CC(=O)OC1CC(OC(C)=O)[C@]2(C)C(CC(=O)[C@]3(C)C2CC[C@@]2(C)C(c4ccoc4)OC(=O)C4O[C@@]423)C1(C)C (stereo partly drawn) | 20 µM (active) | inactive | inactive | 4.36% (inactive) | 11.4 | 20.9 | inactive |
| CC(C)c1c(O)c(-c2cc3c(c(C(C)C)c2O)CCC2C(C)(C)CCC[C@@]32C)cc2c1CCC1C(C)(C)CCC[C@@]21C (stereo partly drawn) | inactive | inactive | inactive | 8.62% (inactive) | 4.25 | 16.8 | inactive |
